According to PubChem BioAssay (Tox21):
Results filed as inconclusive are left out. Entries that show only a call come without a potency. Values without a mark were called inactive. Activity calls are given as the source filed them. Unless noted, calls come from the whole dose curve; as a rule, active = well fitted curve in the direction sought with a large enough effect in the repeat runs; inconclusive = weak or mixed curves; inactive = no such curve, though single readings can be large; an effect the other way counts as inactive or inconclusive.

Key:
[1] = qHTS assay to identify small molecule antagonists of the thyroid receptor (TR) signaling pathway - cell viability counter screen (AID 743064); note: nearly all actives have a fitted effect of over 50% in size; note: potency is the fitted concentration of half-maximal effect
In short: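 Viability of T3-stimulated (1 nM final) GH3.TRE-Luc cells is measured by CellTiter-Fluor fluorescence after 23.5 h compound exposure at 37 °C plus 30 min reagent incubation.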

[2] = qHTS assay to identify small molecule antagonists of the thyroid receptor (TR) signaling pathway (AID 743065); note: nearly all actives have a fitted effect of over 55% in size; note: potency is the fitted concentration of half-maximal effect
In short: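 GH3.TRE-Luc rat pituitary cells carrying two TR response elements driving luciferase were plated for 4 h, given compound plus 1 nM T3 (final), and incubated 23.5 h at 37 C. ONE-Glo luminescence measured reporter inhibition; CellTiter-Fluor fluorescence tracked cytotoxicity.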

[3] = test system: thyroid hormone receptor (rat, GH3 cells); assay: qHTS assay to identify small molecule agonists of the thyroid receptor (TR) signaling pathway (AID 743066; calls by dose curve)
[4] = qHTS assay to identify small molecule antagonists of the estrogen receptor alpha (ER-alpha) signaling pathway - cell viability counter screen (AID 743074; calls by dose curve;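 note: HEK293 cells carrying ER-alpha-UAS-bla reporter stimulated with 17beta-estradiol; nearly all actives have a fitted effect of over 45% in size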)
[5] = target: Estrogen receptor (Homo sapiens) (UniProt P03372); assay: qHTS assay to identify small molecule agonists of the estrogen receptor alpha (ER-alpha) signaling pathway (AID 743075; calls by dose curve;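 note: HEK293 GripTite cells with ER-alpha and UAS-driven beta-lactamase reporter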)
[6] = target: Estrogen receptor (Homo sapiens) (UniProt P03372); assay: qHTS assay to identify small molecule agonists of the estrogen receptor alpha (ER-alpha) signaling pathway using the BG1 cell line (AID 743079); details: BG1Luc4E2 cells, ERE-luciferase agonist, 22 h; activation: at 70.3 µM (top of the series); note: nearly all actives have a fitted effect of over 20% in size; note: potency is the fitted concentration of half-maximal effect
[7] = qHTS assay to identify small molecule antagonists of the estrogen receptor alpha (ER-alpha) signaling pathway using the BG1 cell line (AID 743080; calls by dose curve;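 note: BG1 cells stimulated with 17beta-estradiol alongside compound; nearly all actives have a fitted effect of over 25% in size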)
In short: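 Luminescence from a 4×ERE-luciferase reporter in BG1-Luc-4E2 cells served as read-out. Cells, pre-cultured 5 days in stripped-serum phenol-red-free medium, were exposed to compound with 17beta-estradiol co-stimulation for 21.5 h at 37 C.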

[8] = qHTS assay to identify small molecule antagonists of the estrogen receptor alpha (ER-alpha) signaling pathway using the BG1 cell line - cell viability counter screen (AID 743081);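 note: compound given together with 17beta-estradiol as the ER stimulus; nearly all actives have a fitted effect of over 45% in size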; note: potency is the fitted concentration of half-maximal effect
Aromatase (Homo sapiens) = Aromatase (Homo sapiens) (UniProt P11511); assay: qHTS assay to identify aromatase inhibitors (AID 743083); note: nearly all actives have a fitted effect of over 55% in size; note: potency is the fitted concentration of half-maximal effect
[9] = qHTS assay to identify aromatase inhibitors - cell viability counter screen (AID 743084);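 note: cells stimulated with testosterone during compound exposure; nearly all actives have a fitted effect of over 55% in size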; note: potency is the fitted concentration of half-maximal effect
[10] = target: Aryl hydrocarbon receptor (Homo sapiens) (UniProt P35869); assay: qHTS assay to identify small molecule that activate the aryl hydrocarbon receptor (AhR) signaling pathway (AID 743085); note: nearly all actives have a fitted effect of over 15% in size; note: potency is the fitted concentration of half-maximal effect;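 for activation: HG2L7.5c1 human HepG2 liver cells with stably integrated DRE-driven firefly reporter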
In short: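 A multiplexed format paired cell viability (CellTiter-Fluor fluorescence) with AhR-dependent luciferase output (ONE-Glo luminescence) in the same wells of HepG2 DRE-luc cells after 24 h compound exposure at 37C.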

[11] = qHTS assay to identify small molecule that activate the aryl hydrocarbon receptor (AhR) signaling pathway - cell viability counter screen (AID 743086); note: nearly all actives have a fitted effect of over 45% in size; note: potency is the fitted concentration of half-maximal effect
In short: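 HepG2-AhR-luc (HG2L7.5c1) cells, 4000/well, were preincubated 5 h at 37C, exposed to compound in qHTS format for 24 hr at 37C, then given CellTiter-Fluor for 30 min; viability was read as fluorescence in the reporter wells.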

[12] = target: Peroxisome proliferator-activated receptor gamma (Homo sapiens) (UniProt P37231); assay: qHTS assay to identify small molecule agonists of the peroxisome proliferator-activated receptor gamma (PPARg) signaling pathway (AID 743094; active = well fitted activation curve with a large enough effect in the signal ratio in the repeat runs, not every such curve was filed as active; the % refers to the signal ratio)
In short: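 Following 5 h plating at 37C, PPARg-bla HEK293H cells receive compound or DMSO for 17 h; fluorescence intensity is recorded after LiveBLAzer B/G loading for 1 h at room temperature.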

[13] = qHTS assay to identify small molecule phospholipidosis (PLD) inducers (AID 1259344; active = well fitted curve in the direction sought with a large enough effect; an effect the other way counts as inactive or inconclusive)
In short: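 HepG2 cells grown on collagen I take up LipidTOX Red while exposed to compound for 24 h; after fixation they are imaged at 20x and pit metrics are extracted.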

[14] = target: Nuclear receptor subfamily 1 group I member 2 (Rattus norvegicus) (UniProt Q9R1A7); assay: Rat pregnane X receptor (rPXR) activation by small molecules, qHTS assay (AID 1346983); details: rPXR luciferase reporter cells, One-Glo luminescence, 24 h; max activation: active compounds read high; note: nearly all actives have a fitted effect of over 20% in size; note: potency is the fitted concentration of half-maximal effect
In short: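 Cell-based rPXR luciferase reporter assay, 2,000 cells per well, rested 5hr at 37 C before compound addition in DMSO, then 24 hr at 37 C. One-Glo reagent was added and luminescence read after 30 min at room temperature.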

[15] = target: Nuclear receptor subfamily 1 group I member 2 (Homo sapiens) (UniProt O75469); assay: CYP3A4 induction through human pregnane X receptor (PXR) by small molecules, qHTS assay (AID 1346984); note: nearly all actives have a fitted effect of over 40% in size; note: potency is the fitted concentration of half-maximal effect
In short: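 qHTS, concentration-response format: HepG2 DPX-2 line, PXR/CYP3A4-luc. Exposure 24 h, 37C. Substrate Luciferin-IPA 3uM final, 3 h. Detection One-Glo, 30 min RT.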

[16] = target: Nuclear receptor subfamily 1 group I member 2 (Homo sapiens) (UniProt O75469); assay: Human pregnane X receptor (PXR) activation by small molecules, qHTS assay (AID 1346985); note: nearly all actives have a fitted effect of over 40% in size
In short: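 DPX-2 cells (HepG2 co-transfected with a PXR response element and a CYP3A4-promoter luciferase construct) were seeded at 2,000 per well, rested 5 hr at 37C, then exposed to DMSO-dissolved compounds for 24 hr. Activation was read as luciferase luminescence.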

[17] = target: Estrogen receptor (Homo sapiens) (UniProt P03372); assay: qHTS assay to identify small molecule antagonists of the estrogen receptor alpha (ER-alpha) signaling pathway (AID 743069; active = well fitted curve in the direction sought with a large enough effect in the signal ratio in the repeat runs, not every such curve was filed as active; the % refers to the signal ratio)
In short: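 Estradiol-stimulated ER-alpha-UAS-bla HEK293 cells, 18 hr compound exposure at 37C. LiveBLAzer B/G substrate, 2 hr RT, fluorescence read.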

Aryl hydrocarbon receptor (Homo sapiens), sequence (P35869 whole entry, looked up): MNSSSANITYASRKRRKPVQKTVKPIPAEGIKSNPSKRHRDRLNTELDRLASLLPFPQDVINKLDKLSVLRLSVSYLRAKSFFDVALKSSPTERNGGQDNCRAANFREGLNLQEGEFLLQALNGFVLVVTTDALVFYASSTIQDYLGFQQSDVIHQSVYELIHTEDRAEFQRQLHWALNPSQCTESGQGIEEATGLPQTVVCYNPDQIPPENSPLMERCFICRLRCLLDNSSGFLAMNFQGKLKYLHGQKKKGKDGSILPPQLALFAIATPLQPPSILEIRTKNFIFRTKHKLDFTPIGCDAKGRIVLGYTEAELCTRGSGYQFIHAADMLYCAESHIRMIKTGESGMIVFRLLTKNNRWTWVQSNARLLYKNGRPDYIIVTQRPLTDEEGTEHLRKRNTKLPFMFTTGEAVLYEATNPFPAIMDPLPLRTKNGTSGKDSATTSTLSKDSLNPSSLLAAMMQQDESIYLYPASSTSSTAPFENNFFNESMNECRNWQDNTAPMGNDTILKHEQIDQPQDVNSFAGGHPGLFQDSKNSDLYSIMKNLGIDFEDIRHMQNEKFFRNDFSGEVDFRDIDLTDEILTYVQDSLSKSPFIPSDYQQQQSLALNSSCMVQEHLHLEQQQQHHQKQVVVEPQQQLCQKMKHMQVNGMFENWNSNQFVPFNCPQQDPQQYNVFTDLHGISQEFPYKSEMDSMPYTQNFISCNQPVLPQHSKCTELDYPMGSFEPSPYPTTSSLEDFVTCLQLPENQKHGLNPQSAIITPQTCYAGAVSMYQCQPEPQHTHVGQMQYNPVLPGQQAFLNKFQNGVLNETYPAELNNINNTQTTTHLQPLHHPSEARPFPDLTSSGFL
Aromatase (Homo sapiens), sequence (P11511 whole entry, looked up): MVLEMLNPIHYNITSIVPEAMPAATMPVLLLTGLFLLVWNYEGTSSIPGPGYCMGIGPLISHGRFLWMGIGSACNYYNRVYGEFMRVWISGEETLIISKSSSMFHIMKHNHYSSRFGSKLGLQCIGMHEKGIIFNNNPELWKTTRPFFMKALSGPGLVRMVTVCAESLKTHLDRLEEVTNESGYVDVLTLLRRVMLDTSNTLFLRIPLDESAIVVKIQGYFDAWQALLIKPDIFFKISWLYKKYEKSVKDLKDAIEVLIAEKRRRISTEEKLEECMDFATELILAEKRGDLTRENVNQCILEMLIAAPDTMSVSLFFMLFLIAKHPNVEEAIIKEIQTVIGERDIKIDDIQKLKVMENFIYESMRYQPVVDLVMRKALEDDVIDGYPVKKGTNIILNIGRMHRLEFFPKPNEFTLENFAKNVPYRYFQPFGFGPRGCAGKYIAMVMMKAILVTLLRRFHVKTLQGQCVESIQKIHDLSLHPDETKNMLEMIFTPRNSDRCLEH
Peroxisome proliferator-activated receptor gamma (Homo sapiens), sequence (P37231 whole entry, looked up): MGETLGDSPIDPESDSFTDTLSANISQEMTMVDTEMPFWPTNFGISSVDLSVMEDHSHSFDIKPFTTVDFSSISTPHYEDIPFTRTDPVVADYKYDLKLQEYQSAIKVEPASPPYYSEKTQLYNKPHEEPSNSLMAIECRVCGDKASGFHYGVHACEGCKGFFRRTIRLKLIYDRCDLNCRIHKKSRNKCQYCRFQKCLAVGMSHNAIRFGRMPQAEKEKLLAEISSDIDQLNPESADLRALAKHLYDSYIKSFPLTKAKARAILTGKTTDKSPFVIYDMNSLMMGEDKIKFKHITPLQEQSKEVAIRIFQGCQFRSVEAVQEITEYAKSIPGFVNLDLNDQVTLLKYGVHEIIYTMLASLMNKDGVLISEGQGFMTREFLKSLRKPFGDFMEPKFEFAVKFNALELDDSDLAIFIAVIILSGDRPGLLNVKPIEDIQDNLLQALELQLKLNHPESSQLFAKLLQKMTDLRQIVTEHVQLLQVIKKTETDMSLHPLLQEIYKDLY
Estrogen receptor (Homo sapiens), sequence (P03372 whole entry, looked up): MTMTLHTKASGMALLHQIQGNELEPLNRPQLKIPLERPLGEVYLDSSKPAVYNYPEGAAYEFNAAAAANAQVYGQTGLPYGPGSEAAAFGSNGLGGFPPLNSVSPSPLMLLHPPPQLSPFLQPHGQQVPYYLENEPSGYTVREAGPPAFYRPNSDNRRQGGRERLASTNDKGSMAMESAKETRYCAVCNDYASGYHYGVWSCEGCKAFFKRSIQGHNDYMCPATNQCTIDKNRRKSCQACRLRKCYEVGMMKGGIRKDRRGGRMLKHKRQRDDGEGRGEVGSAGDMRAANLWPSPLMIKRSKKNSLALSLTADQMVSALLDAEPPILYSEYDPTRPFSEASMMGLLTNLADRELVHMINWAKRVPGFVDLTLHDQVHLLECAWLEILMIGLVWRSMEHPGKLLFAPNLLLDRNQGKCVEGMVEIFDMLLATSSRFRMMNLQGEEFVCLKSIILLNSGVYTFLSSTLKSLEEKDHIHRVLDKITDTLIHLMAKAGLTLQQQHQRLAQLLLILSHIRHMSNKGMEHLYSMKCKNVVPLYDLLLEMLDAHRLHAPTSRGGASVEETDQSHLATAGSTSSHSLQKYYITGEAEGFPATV
Nuclear receptor subfamily 1 group I member 2 (Rattus norvegicus), sequence (Q9R1A7 whole entry, looked up): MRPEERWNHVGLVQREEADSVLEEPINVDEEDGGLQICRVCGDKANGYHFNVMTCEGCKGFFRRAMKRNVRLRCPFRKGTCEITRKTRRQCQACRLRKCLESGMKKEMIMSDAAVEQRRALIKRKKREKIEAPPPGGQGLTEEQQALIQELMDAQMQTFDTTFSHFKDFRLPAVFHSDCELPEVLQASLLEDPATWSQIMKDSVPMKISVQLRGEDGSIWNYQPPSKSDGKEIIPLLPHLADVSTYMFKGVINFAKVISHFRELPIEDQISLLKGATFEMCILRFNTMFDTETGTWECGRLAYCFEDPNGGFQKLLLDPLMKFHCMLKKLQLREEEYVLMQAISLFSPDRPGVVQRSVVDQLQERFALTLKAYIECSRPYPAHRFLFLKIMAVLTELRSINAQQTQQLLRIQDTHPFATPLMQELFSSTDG

| Compound | Potency [1] | Potency [2] | Potency [3] | Potency [4] | Potency [5] | Potency [6] | Potency [7] | Potency [8] | Potency (Aromatase (Homo sapiens)) | Potency [9] | Potency [10] | Potency [11] | Potency [12] | Potency [13] | max activation [14] [%] | Potency [15] | Potency [16] | Potency [17] | PLD induction [13] | Potency [14] |
| --- | --- | --- | --- | --- | --- | --- | --- | --- | --- | --- | --- | --- | --- | --- | --- | --- | --- | --- | --- | --- |
| O=C(O)c1cc(N=Nc2ccc(O)c(C(=O)O)c2)ccc1O | inactive | inactive | inactive | inactive | inactive | inactive | inactive | inactive | inactive | inactive | inactive | inactive | inactive | inactive | -4.04 | inactive | inactive |  |  |  |
| CC(C)(C)CC(C)(C)c1cc(Cc2cc(C(C)(C)CC(C)(C)C)cc(-n3nc4ccccc4n3)c2O)c(O)c(-n2nc3ccccc3n2)c1 | inactive | inactive | inactive | inactive | inactive |  | inactive | inactive | inactive | inactive | inactive | inactive | inactive | inactive | -3.34 | inactive | inactive | inactive |  |  |
| CC(C)[C@H](N)C(=O)OCC(CO)OCn1cnc2c(=O)[nH]c(N)nc21 (stereo partly drawn) | inactive | inactive | inactive | inactive | inactive | inactive |  | inactive | inactive | inactive | inactive | inactive | inactive | inactive | -3.1 | inactive | inactive | inactive |  |  |
| Cc1ncc(COP(=O)(O)O)c(CN)c1O | inactive | inactive | inactive |  | inactive | inactive | inactive | inactive | inactive | inactive | inactive | inactive | inactive |  | 0.341 | inactive | inactive | inactive | -1.52% [at 7.66 µM] |  |
| CCCC(=O)O[C@]1(C(=O)COC(C)=O)CC[C@H]2[C@@H]3C[C@H](F)C4=CC(=O)C=C[C@]4(C)[C@@]3(F)[C@@H](O)C[C@@]21C | inactive | inactive | inactive | inactive | inactive | inactive |  | inactive | inactive |  | inactive | inactive |  | inactive |  | inactive | inactive | inactive |  | 2.51 µM (active) |
| O=C(O)c1ccc(NC(=O)[C@H](Cc2ccc(O)cc2)NC(=O)c2ccccc2)cc1 | inactive | inactive | inactive | inactive | inactive | inactive | inactive | inactive | inactive | inactive | inactive | inactive | inactive | inactive | 0.18 | inactive | inactive |  |  |  |
| O=P(O)(O)OC[C@H]1O[C@](O)(COP(=O)(O)O)[C@@H](O)[C@@H]1O | inactive | inactive | inactive | inactive |  | 10.6 µM (active) | inactive | inactive | inactive | inactive | inactive | inactive | inactive | inactive | -2.72 | inactive | inactive | inactive |  |  |
| Cc1cc(-c2ccc(N=Nc3c(S(=O)(=O)O)cc4cc(S(=O)(=O)O)cc(N)c4c3O)c(C)c2)ccc1N=Nc1c(S(=O)(=O)O)cc2cc(S(=O)(=O)O)cc(N)c2c1O | 23.7 µM (active) | 11.9 µM (active) | inactive |  | inactive |  |  | 21.1 µM (active) | 11.9 µM (active) | 13.3 µM (active) | inactive | 15 µM (active) | inactive | inactive | -20.2 | inactive | inactive | inactive |  |  |
| CO/N=C(\C(=O)N[C@@H]1C(=O)N2C(C(=O)O)=C(CSC(=O)c3ccco3)CS[C@H]12)c1csc(N)n1 | inactive | inactive | inactive | inactive | inactive | inactive | inactive | inactive | inactive | inactive | inactive | inactive | inactive | inactive | -5.54 | inactive | inactive |  |  |  |
| O=C(Nc1ccc(O)cc1)c1ccccc1O | inactive | inactive | inactive | inactive | inactive | 13.3 µM (active) |  | inactive | inactive | inactive | 23.7 µM (active) | inactive | inactive | inactive | 3.27 | 11.2 µM (active) | inactive | inactive |  |  |
| COc1cc(/C=C/C(=O)N2CCN(CC(=O)N3CCCC3)CC2)cc(OC)c1OC | inactive | inactive | inactive |  | inactive | inactive | inactive | inactive |  | inactive | inactive | inactive | inactive | inactive | 0.536 | inactive | inactive | inactive |  |  |
| COc1ccc2cc([C@H](C)CO)ccc2c1 | inactive | inactive | inactive | inactive | inactive | 33.5 µM (active) |  | inactive | inactive | inactive |  | inactive | inactive | inactive | -2.68 | inactive | inactive | inactive |  |  |
